Measured values as given in PubChem BioAssay AID1508600 (Functional Genomics Laboratory (NCATS/FGL), 2020).
In all, about 53,000 sequences went through this assay and about 3,700 (7%) were called active.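 Rule for the calls: active = gene knockdowns whose robust z-score for IL-1 alpha signal is at least 2 or at most -2, so actives lie on both sides; inactive = the rest.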 The sample as a whole holds a higher share of actives than the screen did.

test: Components of the Cytosolic LPS Sensing Pathway: Gene Identification via Genome-wide siRNA Screen; conditions: RAW264.7 macrophages, IL-1a HTRF, actives lie on both sides, screened at 100 nM (by protocol), cells primed 5 h with Pam3CSK4 first;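 note: robust z of the log signal after scaling to non-targeting control siRNA wells of the plate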
Outline: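 RAW264.7; siRNA 100 nM final, RNAiMAX, 48h 37 degrees C; Pam3CSK4 5 h; LipidA + TransIT-TKO 24 h; IL-1a HTRF; CellTiter-Glo viability; robust z vs negative-control median.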

z-score, inactive:
GGCAGUCUACUUUACACGGTT against Prdm1 0.294
CCGAUAAUAUCAAUGGAAATT against Med24 0.744
GGCCAGGAGAAGAUUGAACTT against Ccdc42 0.00447
CCUCAUGGAUGUUCGUAGATT against P2ry10 0.452
AAACUAGGGUCGAUUUCACTT against Hmgn3 0.704
GCAAACUAUUUGUCUGGUGTT against Ripk1 0.7
GGCAUGACUUCCACAUGAATT against Pdcd1 0.672
GCAGAGACGUGAUUGAUCGTT against H2bc18 -1.17
GGAAAAGGGUCGUGCCUGUTT against Gm9991 -0.07
GGACAGUGAAGAGGAUUCCTT against Anapc15 -0.988
GUCCCUGAACCUGUGGUAUTT against Emp3 1.26
GGCUUGAUGAAGAGAAUAUTT against Oog4 -1.45
GGCGACGAAGUCACCUAUATT against Carhsp1 -0.0404
GGCCCUGAACUGGUUUUGUTT against Osbpl10 -0.119
GGAUCAUUGACAGUGAAUATT against Blk -1.35
GGGCCAUCUCUCAAUUAUGTT against Gga2 1.93
GCUCAGAGAUUAUGGCAUCTT against Snrnp25 0.687
GGUAUAUGGACUGGUGGAUTT against Hrh2 0.41
GGGACUUAAGGUUAGACACTT against E330018D03Rik 0.163
GGUUUUUCUGAGUUUCCGUTT against Il4i1 -1.03
GGCUACUCGGCCCUCUGUUTT against 4930404N11Rik -1.67
GGCUUUGUCUUGAAUGGCUTT against Adgre1 -1.11
GGAACUAUCCAGUAGGUAGTT against Mill2 0.846
GGAAAAGUUGCAUUUGGUCTT against Wdr17 -1.02
GGCUUUCCUCCAGAUAAACTT against Il6st -0.856
GGAAGCACAUAGAAGCCAATT against Defb11 -0.504
CCGAAAGGCUGGUACAUUCTT against Kin -0.494
CCAUAUGUGAUUUGUCUUGTT against Cacnb2 -0.706
GGAGUUAGAUGCCCUCAAGTT against Trappc6a -0.796
CCCUAAUCUGGUGAACGAUTT against Mfap5 -1.05
CCUGUCACAGAUGUAUGUGTT against Rnf149 0.331
GGCCAUUAAAUUUAUCAACTT against Aldh3a1 1.61
UGGCAAAAAGGUGAUAACUTT against Hbb-b2 0.86
GCGAGUCUAUGUGUUCCCUTT against Cox4i2 0.187
GCGGUGCCAAAGGUAUUAATT against Rad51ap1 -0.0801
GCUGAAACUAACAUUUGAUTT against Anxa3 0.146
GGCUCAGAUUGAUAGGAUATT against Gmfg 0.103
GGAAGAAAUGUACAAACUGTT against Spg21 1.63
GCCAUUCUAACUCUGCCUCTT against Olfr639 0.232
GGAGAUAAAUCCUUUGCAUTT against Zfp119a 1.74
GGAAAUCAAGCUGAAGUUATT against Eqtn 0.231
GUCAUCAAUCAAGUCUUGATT against Olfr1408 -0.0822
CGAAGGGAUUGAUUUGACUTT against Kars -0.324
GCGAAGCGUGCUGCUAAGATT against Ccdc59 0.519
GGUGAGUUCAUGGUUUCCUTT against Txnl4b -0.142
GCCACACAGUGUGAUCCAATT against Nrip2 -1.33
GGCUGAGGCUGUGAAGAAGTT against Igfbp5 -0.659
GGAAUAUCAGCCAUAAGUUTT against Cplx4 1.78
CCCACAGGGAUUUAUUUAUTT against Slc37a1 -0.362
GGAAGAAAGAGUGUAUCAATT against Idi2 0.487
GGAAGAGCAGGCAUCCAUATT against Ranbp10 -0.294
GCAGCAUGGCAAAACCACATT against Zbtb12 -0.265
GGAUGUUAAAAUUGCCCUGTT against Olfr911-ps1 0.896
GGAUACAUUCCAGACAUACTT against Map3k2 -0.0192
GGAAACCUACCGUUACCUATT against Kcnj5 -0.181
GCCAUUUGAAACUCUCCUGTT against Gstp3 -1.71
GGAAAAUAAGCUAAGGAAGTT against Peg12 -0.018
GGAUCAAGGAGCAAGUGGUTT against B4galnt1 -1.7
CCCAAUCAGCAUUUGCUCUTT against H2-M10.3 0.104
GGAGAAAGCUCGAAAAUGGTT against Prpf8 -1.61
CCUGGUACAAUCAAACUGCTT against Rnf222 0.516
CCGUUGUAUAUACCAGUAUTT against Syt1 0.218
CCCUAUAAGCAACUUAUGCTT against Tor1aip1 -0.115
GGGUCAUGGACAAUAGAAATT against Olfr52 -0.833
GGGCCCAGGCUAAAAUAAATT against Cfap100 0.367
GGCGAUAGUGUCUAAGAAATT against Cfap298 -0.0112
GGAUUUGGAGCAGGUGGAUTT against Avpr1b -0.97
GGUCAUCUCAGACCUCCUCTT against Pde6a -0.275
GGAACACACAGAGGUUUAUTT against Hacd1 1.87
GCUAUGACCGGAGGUUCUATT against Morn5 0.555
GGGUUUAGAAAGAUGAAUGTT against Tbcel -0.189
GGCGGUUUCACCUAUACAATT against Rspo4 0.821
GGGAAUCUGAUGAAGAUGGTT against Grin3b -1.56
GGUUCUGGUGGUGAAUGUGTT against Kcnd1 -1.51
GCUACUCGCGUUUAAUUUUTT against Slc9a9 -0.238
GCAAAAGUAGAAGAACAACTT against Ccnt1 -0.172
GGCCAGGAGAUUCCUAUGATT against Shisa4 -0.304
GUGCUAUUCAUGCACAGCATT against Psca 0.0658
CGGUCCUGAAUGAUCCUACTT against Gp2 0.969
GGAGGAGUUUGACUUCGACTT against Alox12 -0.109
GCCCUCUGUGAGUAGUAAUTT against Shroom3 0.603
GGAAAAUCACUUCAUUCACTT against Ltk 0.893
GGUAAAGAUCCAGUGCCGCTT against Tbc1d10c -1.02
GUAUGUUUGGGCUUAGCCUTT against Olfr1348 -1.21
GCACAGCUACCAUUCACAATT against Nxpe2 -1.97

z-score, active:
CCAAGCUACCAGGGUUUUUTT against Abcb9 2.1
GGACUCUUUUCUACGUGGATT against Klhl1 2.54
GCAAUUACAGGAGGAAUUATT against Orc3 2.86
GGCUGCAUGGUACAGAUCUTT against Olfr463 -2.33
GUAUGACCAGAAGAAAAAGTT against Lrrc72 -2.19
GGCCAAGGAAAUAUCAAUGTT against Alg14 2.69
GGCAAAAGAACAAGAAACUTT against Orc1 -2.09
GCGAGGAGAGUGUGUUUUCTT against Bop1 2.08
GGUGCUAGUGGUGACCAUGTT against Pign 2.2
GGACAUGUGUAAAUAAUCATT against En2 3.4
CGGUUGAUGGAAAAAUACATT against Ppef2 2.43
GCAUAGCAGAGAUGAUUCUTT against Trip12 2.15
GGUGUCCUCUUUGUUCAUGTT against Sgce 2.94
GGAUGAAGAUGGAGAUCUUTT against Tfg 2.14
CCUCAACACUCAGCUCAAUTT against Ifna14 -2.67
GCUACUAUGUGCCUGUGACTT against Oc90 -2.21
GCUUCCUACGGUGUGUCAATT against Hnrnpu -2.43
GGUCAUCCUUCUAUUCUCUTT against Olfr648 -2.01
CCCUUCUCCACCUGAGAGUTT against Orm3 -2.25
GGCAGCUAGAGAGAAUCCUTT against Akr1c12 -2.45
GGACAUGACUCUAAAAAAATT against Slc44a3 4.43
CCUGCUACAAGUAUCUCAATT against Fdft1 2.85
